Inconclusive results are not listed. The source made the active and inactive calls. Calls come from the whole dose curve; as a rule, active = well fitted inhibition curve with a large enough effect; inconclusive = small, poorly fitted or top-dose-only effect, or effect the other way; inactive = flat fitted curve, though single readings scatter.
Molecular target: Menin (Homo sapiens) (UniProt O00255)
Experiment: Confirmation of Inhibitors Targeting the Menin-MLL Interaction in MLL Related Leukemias: Confirmation in an HTRF (commercial TR-FRET) Assay using His-tagged menin and biotin-labeled MLL peptide
Details: His-menin / biotin-MLL peptide binding; series mostly up to 126 µM; activity change, negative = inhibition: at the top concentration
Summary of the method: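 HTRF: His6-menin (200 nM) and biotin-MLL-w.t. peptide (80 nM) preincubated 15 min, then compounds 1 hr at ambient, before Eu-cryptate anti-His (3.5 nM) and streptavidin-XL665 (10 nM) for 1 h; 50 mM Tris-HCl pH 7.5, 50 mM NaCl, 1 mM DTT, BSA.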
% is set by controls: 0 for no effect and ±100 for the full control effect; potency is the fitted concentration of half-maximal effect.

Menin (Homo sapiens), sequence (O00255 whole entry, looked up): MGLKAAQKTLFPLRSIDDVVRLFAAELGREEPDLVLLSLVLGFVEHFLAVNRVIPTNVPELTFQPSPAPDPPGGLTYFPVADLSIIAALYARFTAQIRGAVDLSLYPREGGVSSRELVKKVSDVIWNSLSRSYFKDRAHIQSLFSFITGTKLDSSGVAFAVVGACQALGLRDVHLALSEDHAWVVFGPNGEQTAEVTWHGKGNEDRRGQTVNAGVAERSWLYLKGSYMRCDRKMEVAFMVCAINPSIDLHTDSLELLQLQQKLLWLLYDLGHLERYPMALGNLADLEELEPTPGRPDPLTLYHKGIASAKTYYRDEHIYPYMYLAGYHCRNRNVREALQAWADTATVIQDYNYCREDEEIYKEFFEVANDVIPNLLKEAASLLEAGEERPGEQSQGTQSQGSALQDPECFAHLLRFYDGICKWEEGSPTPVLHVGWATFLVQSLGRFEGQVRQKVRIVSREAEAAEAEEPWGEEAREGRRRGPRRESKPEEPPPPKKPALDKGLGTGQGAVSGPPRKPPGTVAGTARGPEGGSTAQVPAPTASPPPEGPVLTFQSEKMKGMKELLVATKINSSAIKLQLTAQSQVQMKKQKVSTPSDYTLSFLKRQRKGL

Potency, active:
CC(C)Sc1nc(N2CCOCC2)c2c3c(sc2n1)COC(C)(C)C3 316 µM
CC(=O)Nc1ccc(-c2cc(-c3ccc(NC(C)=O)cc3)nc(-c3ccc(NC(C)=O)cc3)n2)cc1 79.4 µM
NS(=O)(=O)c1ccc(NC(=O)c2ccc(-c3ccccc3)cc2)cc1 63.1 µM
O=C(COC(=O)c1ccc(NS(=O)(=O)c2cccs2)cc1)Nc1nc2c(F)c(F)c(F)cc2s1 39.8 µM

Activity change, negative = inhibition, inactive:
CCc1oc2ccccc2c1C(=O)c1cc(Br)c(O)c(Br)c1 -10.4%
Cc1nc(C)c(-c2ccc(SCc3ccccc3F)nn2)s1 2.1%
CCc1nn(C)c2c(=O)c(=O)c2n(C)[nH]1 7.67%
O=C(CSc1nnc(-c2c[nH]c3ccccc23)o1)N1c2ccccc2CCc2ccccc21 -26.4%
CC(=O)c1ccc2c(c1)N(CCCN1CCC(CCO)CC1)c1ccccc1S2 7.56% [at 62.9 µM]
O=C(N/N=C/c1cn(-c2cccs2)nc1-c1ccccc1)c1ccccc1O -10.9% [at 383 µM]
CCOC(=O)Cn1c2ccccc2n2nc(CCC(=O)O)c(=O)nc12 -0.0741%
COc1cccc(OC)c1NC(=O)CN1CCN(C)CC1 -0.577%
Cc1ccc(S(=O)(=O)c2cc(OC(=O)c3ccco3)ccc2OC(=O)c2ccco2)cc1 -10.5%
CCCCCC1CCC(C(=O)NCCN2CCOCC2)CC1 (configuration not stated) 10.1%
COc1ccc(OC)c(C(c2c(C)[nH][nH]c2=O)c2c(C)[nH][nH]c2=O)c1 -8.58% [at 383 µM]
c1ccc(-c2ccc(-c3csnn3)cc2)cc1 -8.86%
COC(=O)c1ccccc1NC1=C/C(=N\S(=O)(=O)c2ccc(C(=O)O)cc2)c2ccccc2C1=O -21.4% [at 383 µM]

— PubChem BioAssay AID2778 (National Center for Advancing Translational Sciences (NCATS), 2010)
